Measurements from PubChem BioAssay (NCATS).
Records with an inconclusive call do not appear. Unmarked numbers belong to inactive results. Active and inactive are the calls of the source. The call rests on the fitted dose curve; in most records, active means well fitted inhibition curve with a large enough effect; inconclusive means small, poorly fitted or top-dose-only effect; inactive means flat fitted curve, though single readings scatter.

What follows are compounds tested on CRL-7250 (assay: Cytotoxic Profiling of Annotated Libraries Using Quantitative High-Throughput Screening (AID 1296008; further: nearly all actives have a fitted effect of over 60% in size)). Conditions: Five cell lines viability, CellTiter-Glo ATP luminescence, 48-72 h; max response: hits give low values.
Outline: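 Cells exposed to compounds for 48 or 72 hr at 37 degrees Celsius. Viability read as ATP-coupled luminescence with CellTiter-Glo after 10 min at room temperature.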
On the % scale 0 is the no-effect control and ±100 the full control effect.

Compound	max response	outcome
CC(=O)NCCCCn1c2c(c3ccccc31)C(=O)NCC2	4.55%	
Cc1nnc(C(C)C)n1C1CC2CCC(C1)N2CCC(NC(=O)C1CCC(F)(F)CC1)c1ccccc1 (centres undefined)	-10.9%	
CC1=CC[C@]2(C(=O)O[C@@H]3O[C@H](CO[C@@H]4O[C@H](CO)[C@@H](O[C@@H]5O[C@@H](C)[C@H](O)[C@@H](O)[C@H]5O)[C@H](O)[C@H]4O)[C@@H](O)[C@H](O)[C@H]3O)CC[C@]3(C)C(CCC4[C@@]5(C)C[C@@H](O)[C@H](O)[C@@](C)(CO)C5CC[C@]43C)C2C1C (some centres undefined)	-9.97%	
COc1ccc(/C=C/C(=O)O[C@@H]2[C@@H](O)[C@H](C)O[C@@H](OC3C4C=COC(O[C@@H]5O[C@H](CO)[C@@H](O)[C@H](O)[C@H]5O)C4C4(CO)OC34)[C@@H]2O)cc1OC (some centres undefined)	0.628%	
C=C(C)[C@H]1C[C@@H](O)C(=C)CC[C@@H](O)C(=C)[C@@H](O)C1	-0.626%	
CC1(C)CC2C(O)C3=C(CC(C)(O)C2C1)C(=O)OC3O (centres undefined)	-0.0685%	
Oc1ccc([C@H]2COc3cc(O)ccc3C2)cc1		inactive
CC(=C/C(=O)O)/C=C/[C@]1(O)[C@@]2(C)CO[C@]1(C)C[C@H](O[C@@H]1O[C@H](CO)[C@@H](O)[C@H](O)[C@H]1O)C2	1.76%	
C[C@@H]1C(=O)O[C@H]2[C@H]1CC[C@@]1(C)C(=O)C=C[C@](C)(O)[C@H]21		inactive
CC1(C)C[C@H]2C3=CCC4[C@@]5(C)CC[C@H](O[C@H]6O[C@H](C(=O)O)[C@@H](O)[C@H](O)[C@H]6O[C@H]6O[C@H](CO)[C@@H](O)[C@H](O)[C@H]6O[C@@H]6O[C@H](CO)[C@@H](O)[C@H](O)[C@H]6O)[C@](C)(CO)C5CC[C@@]4(C)[C@]3(C)CC[C@@]2(C)[C@H](O[C@@H]2OC[C@H](O)[C@H](OC3O[C@H](CO)[C@@H](O)[C@H](O)[C@H]3O)[C@H]2O)[C@@H]1O (some centres undefined)	3.94%	
CC1(CO)CC2C(O)C(=O)C3(CO)CC3(C)C2C1 (centres undefined)	-4.66%	
O=C(COc1ccc(Cl)cc1)NC1CCC(NC(=O)COc2ccc(Cl)cc2)CC1 (centres undefined)	2.66%	
OC[C@H]1O[C@@H](OC(CCCCc2ccc(O)cc2)CCc2ccc(O)cc2)[C@H](O[C@@H]2OC[C@](O)(CO)[C@H]2O)[C@@H](O)[C@@H]1O (some centres undefined)	3.53%	
C=C1CCC[C@]2(C)C[C@]3(O)OC(=O)C(C)=C3C[C@@H]12		inactive
Nc1ncnc2c1ncn2[C@H]1CCCO1	-0.0341%	
CC1=C2[C@@H]([C@H](C)CC[C@H]2/C=C(\C)C(=O)O)[C@H](O)C1	0.252%	
CC1=CC(=O)CC(C)(C)C1CCC(C)OC1OC(COC(=O)c2cc(O)c(O)c(O)c2)C(O)C(O)C1O (centres undefined)	-1.65%	
COC(=O)[C@H](CC1C=NC=N1)NCC12CC3CC(CC(C3)C1)C2 (some centres undefined)	-3.43%	
CC1(C)CCCC2(C)C3=C(C(=O)OC3O)C(O)CC12 (centres undefined)	-10.8%	
CC(=O)O[C@@H]1C[C@@]23C[C@@]24CC[C@H](OC2OC[C@@H](O)[C@H](O)[C@H]2O)C(C)(C)[C@@H]4CC[C@H]3[C@]2(C)CC3OC4(C[C@@H](C)C3[C@@]12C)OCC1(C)OC14 (some centres undefined)	-1.36%	

Compound	max response	outcome
C=CC1C(O[C@@H]2O[C@H](CO)[C@@H](O)[C@H](O)[C@H]2O)OC=C(C(=O)OC)C1CC(=O)O (some centres undefined)		inactive
C#Cc1cnc2[nH]c(=O)n(C(CC)CC)c2n1		inactive
CC(C)C(=O)O[C@@H]1[C@@H](O)[C@@H](O[C@H]2O[C@H](CO)[C@@H](O)[C@H](O)[C@H]2O)O[C@H](CO)[C@H]1O	-2.11%	
COc1cc(C)c(C(=O)O[C@H]2[C@@H](O)[C@H](n3ccc(=O)[nH]c3=O)O[C@@H]2CO)c(OC)c1	-3.82%	
C[C@@H]1O[C@@H](OC[C@H]2O[C@@H](OCC3CCC4CC3C4(C)C)[C@H](O)[C@@H](O)[C@@H]2O)[C@H](O)[C@H](O)[C@H]1O (some centres undefined)	-0.807%	
CC1=CC(=O)C[C@H]2[C@@H]1CC[C@@H](C)[C@]21CO[C@H](c2ccoc2)C1=O	3.91%	
CC(C)c1ccc(CC(=O)N2CCC[C@@H](c3cccc(OC(C)(C)C(=O)O)c3)C2)cc1	-8.91%	
CC(=O)NC(CCC(=O)O)C(=O)NCCc1ccc(O)cc1 (centres undefined)		inactive
C=C[C@H]1[C@H](O[C@@H]2O[C@H](CO[C@@H]3OC[C@](O)(CO)[C@H]3O)[C@@H](O)[C@H](O)[C@H]2O)OC=C2C(=O)OCC[C@H]21		inactive
c1ccc(Nc2nc3c(s2)CCCc2[nH]ncc2-3)nc1	-6.19%	
COC(=O)C1C(CC(C)=O)C=CC(O)C12Oc1cc(C)cc(O)c1C2=O (centres undefined)	-4.03%	
COC(=O)C1=C[C@@H](O)[C@@H](O)[C@H](O[C@@H]2O[C@H](COC(=O)/C=C/c3ccccc3)[C@@H](O)[C@H](O)[C@H]2O)C1		inactive
C/C=C(\C)C(=O)O[C@@H](C)[C@H]1CC[C@]2(O)C3CCC4C[C@@H](OC5CC(OC)C(OC6CC(OC)C(OC7CC(OC)C(OC8OC(C)C(OC9OC(CO)C(O)C(O)C9O)C(OC)C8O)C(C)O7)C(C)O6)C(C)O5)CC[C@]4(C)C3[C@H](O)[C@@H](O)[C@]12C (some centres undefined)	-8.84%	
C[C@@]12C[C@]3(O)O[C@H](O1)[C@]1(COC(=O)c4ccccc4)[C@H]3C[C@@]12O[C@@H]1O[C@H](COC(=O)c2ccccc2)[C@@H](O)[C@H](O)[C@H]1O	-3.18%	
C/C=C(\C)C(=O)O[C@H]1[C@H](O)[C@]2(COC(C)=O)[C@H](O)C[C@]3(C)C(=CCC4[C@@]5(C)CC[C@H](O[C@@H]6O[C@H](C(=O)O)[C@@H](O[C@@H]7O[C@H](CO)[C@@H](O)[C@H](O)[C@H]7O)[C@H](O)[C@H]6O[C@@H]6O[C@H](CO)[C@@H](O)[C@H](O)[C@H]6O)[C@](C)(CO)C5CC[C@]43C)[C@@H]2CC1(C)C (some centres undefined)	-9.07%	
CCC(CC)n1ccc2c(C(=O)NCc3c(C)cc(C)[nH]c3=O)cc(C#N)cc21	-1.01%	
COc1cc(O[C@@H]2O[C@H](CO)[C@@H](O)[C@H](O)[C@H]2O)c(CCC(=O)OC[C@H]2O[C@@H](Oc3cc(OC)c(C4OC(=O)C(C)(O)C4O)cc3CCC(=O)O)[C@H](O)[C@@H](O)[C@@H]2O)cc1C1OC(=O)C(C)(O)C1O (some centres undefined)	1.01%	
CC(=O)O[C@H]1C[C@@H]2[C@]3(CC[C@]4(C)[C@@H](C5(C)CCC(C(C)(C)O)O5)[C@@H](O)C[C@@]24C)C[C@@]32CC[C@H](O[C@@H]3OC[C@@H](O)[C@H](O)[C@H]3O)C(C)(C)[C@H]12 (some centres undefined)	4.65%	
CC1(C)CCC[C@@]2(C)[C@H]1[C@H](O)C=C1COC(=O)[C@@]12O		inactive
